This is part of a sample that, as a whole, favours compounds with a hit. Of some 83,000 tested, about 20% had one in any assay.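 Negative percent growth values reflect cell death: -40 means 40% of the cells present at the start died, and -100 means all died.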 Activity calls are given as the source filed them. Rule for the calls: active = growth percent below 10; inactive = the rest.

The assay relates to A549/ATCC NSCLC. Put plainly: NCI-60 one-dose screen, 48 h (100 = growth as untreated, 0 = no growth, -100 = all killed). As to conditions: 10 µM unless noted.
As for `CC(C)C[C@@H](NC(=O)[C@@H](Cc1ccccc1)NC(=O)c1cnccn1)B1Oc2ccc(C[C@H](NC(=O)[C@H](Cc3ccc4c(c3)OB([C@@H](CC(C)C)NC(=O)[C@@H](Cc3ccccc3)NC(=O)c3cnccn3)O4)NC(=O)[C@@H](N)CC3CCC4OB([C@@H](CC(C)C)NC(=O)[C@@H](CC5CCCCC5)NC(=O)C5CNCCN5)OC4C3)C(=O)NCCCC[C@@H]3NC(=O)[C@@H](Cc4ccccc4)NC(=O)[C@H](CC(=O)O)NC(=O)CNC(=O)[C@H](CCCNC(=N)N)NC3=O)cc2O1` (some centres not stated), the growth was -49.5% (active). Then `CCc1nc(N)nc(N)c1C#CC(C)c1cc(-c2ccnc(C)c2)c2oc(C)nc2c1` (configuration not stated), with 3.87% (active); and `COc1ccc(/C=C/c2nc3ccccc3nc2/C=C/c2ccc(OC)cc2)cc1`, with 93.9% (inactive); and `Cc1nc(/N=C(\N)NC(=O)Nc2cccc([N+](=O)[O-])c2)sc1C`, with 89.1% (inactive).

On to `CCCCN(CCCC)CCCn1c(-c2ccccc2)ccc1-c1ccccc1`, for which the growth is 76% (inactive). On to `Oc1ccc(N=Cc2ccccc2O)cc1`, for which the growth is 101% (inactive). For `NC(N)=N/N=C(/c1ccccc1)c1ccc(F)cc1`, the growth is -15.1% (active). The value for `COc1ccc(Nc2nc(SC)nc(-c3cccc([N+](=O)[O-])c3)c2C#N)cc1` was 31.4% (inactive); that for `COc1ccc(CCNc2nc3c(c(=O)n(Cc4ccc(Br)cc4)c(=O)n3C)n2C)cc1OC` was 90% (inactive). The value for `COc1cccc(Nc2nc(SC)nc(-c3cccc([N+](=O)[O-])c3)c2C#N)c1` was 28% (inactive); that for `CCCCC/C(C=C(C#N)C#N)=C/c1ccccc1` was 61.6% (inactive). In the case of `Cn1c(=O)c2c(nc3n(-c4ccc(Cl)cc4Cl)c(Sc4nc(-c5ccccc5)c(C#N)c(=O)[nH]4)cn23)n(C)c1=O`, the growth is 20.9% (inactive). For the molecule `Cc1ccc(C2=NN3C(C2)c2cc(Br)ccc2OC32CCN(Cc3ccccc3)CC2)o1` (configuration not stated), the growth was 96.3% (inactive). Regarding `CCCCCCN(CCCCCC)C(=N)c1ccnc2ccccc12`, the growth is 78.4% (inactive). For `O=C1Nc2c(ccc(Cl)c2Cl)/C1=C\c1ccc(C(F)(F)F)cc1`, the growth was 84.1% (inactive). The value for `C=CC(=O)Nc1cccc(-c2nc(SC)nc(NCc3ccccc3)c2C#N)c1` was 53.4% (inactive); that for `CC1=CC(C)(C)Nc2ccc(Cc3ccc4c(c3)C(C)=CC(C)(C)N4)cc21` was 78.5% (inactive); that for `CCCN1CCN(c2ccc3nc(-c4ccc5nc(-c6ccc(OCC)cc6)[nH]c5c4)[nH]c3c2)CC1` was -71.4% (active). Then `COc1ccc(C(=O)COc2ccc(/C=C3\COc4ccc(OC)cc4C3=O)cc2)cc1`, with 77.9% (inactive). The value for `CC(=O)O[C@H]1C(=O)[C@@]2(C)[C@H]([C@H](OC(=O)c3ccccc3)[C@]3(O)C[C@H](OC(=O)[C@H](OC(=O)CCC(=O)OC4CCC(S/N=C(N)/N=C(\N)N(C)C)CC4)[C@@H](NC(=O)c4ccccc4)c4ccccc4)C(C)=C1C3(C)C)[C@]1(OC(C)=O)CO[C@@H]1C[C@@H]2O` (some centres not stated) was 28.5% (inactive). As for `CCOc1ccc(-n2nc(C(=O)Nc3cc(OC)c(OC)c(OC)c3)nc2-c2cc(OC)c(OC)c(OC)c2)cc1`, the growth is 86.9% (inactive). The value for `C=C1C(=O)O[C@H]2[C@H]1CC/C(COC(=O)c1cc3cc(OC)ccc3[nH]1)=C\CC[C@@]1(C)O[C@@H]21` was -73.9% (active); that for `COc1cc(Nc2cc(C)nc(N3CCN(c4ccnc5cc(Cl)ccc45)CC3)n2)cc(OC)c1` was 4.7% (active). Consider `N#CN1CCC[C@H]1C(=O)N1CCc2c(-c3[nH]nc4ncccc34)cccc21`, for which the growth is 3.83% (active). On to `Cc1cc(C)nc(SC2=C(Nc3cccc(Cl)c3)C(=O)N(Cc3ccccc3)C2=O)n1`, for which the growth is 26.4% [30 µM] (inactive).

`O=C(COc1cccc(/C=C2\COc3ccccc3C2=O)c1)Nc1nccs1`: the growth was 101% (inactive). Then `C=C(C)C(=O)Nc1ccc(NC(C)C)cc1`, with 112% (inactive).

For the origin of these results see PubChem BioAssay (NCI).
